The values that follow come from PubChem BioAssay (NCI).

Compounds without any hit were thinned out: in the full panel of roughly 83,000, 20% have a hit.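 Single-concentration screen, 48 h exposure, 96-well plates. Endpoint: percent growth. Below 10 = active.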 Unmarked numbers belong to inactive results. Activity calls are given as the source filed them.

The test has as its system SR leukemia. In words: NCI-60 one-dose screen, 48 h (100 = growth as untreated, 0 = no growth, -100 = all killed). Conditions: 10 µM unless noted. Here is the method:
Growth inhibition of the SR human tumor cell line is measured as a screen for anti-cancer activity. Cells are grown in 96 well plates and exposed to the test compound for 48 hours. Compounds are tested at a single concentration, which is 10^-5 M for most compounds. The reported endpoint is percent growth (GI% or GIPRCNT), where numbers from 0 - 100% represent growth inhibition, and numbers from -100% - 0 represent cell death. For example, a value of 40 represents 60% growth inhibition. A value of 0 means no net growth occurred over the course of the experiment. A value of -40 indicates 40% of cells at the beginning of the experiment died by the end of the experiment. A value of -100 means all cells are dead at the end of the experiment.
NCI-60 Human Tumor Cell Lines Screen was performed using the standard one-dose NCI protocol, which is described in more detail at https://dtp.cancer.gov/discovery_development/nci-60/default.htm.
Compounds with GIPRCNT values below 10 were considered active. Activity score was based on GIPRCNT using the following formula: […]
Score is 0 for GIPRCNT values of 100 or above, 50 for GIPRCNT values of 0, and 100 for GIPRCNT values of -100.
For the compound `O=c1c2cc(F)ccc2oc2c(NCCNCCO)nc3ccccc3c12`, the growth was -28.7% (active).

As for `CCOC(=O)n1cc(C2=C(c3cn(C)c4ccccc34)COC2=O)c2ccccc21`, the growth is 14%.

Regarding `O=C(N/N=C/c1ccc(F)cc1)c1[nH]c2ccc(I)cc2c1-c1ccccc1`, the growth was 114%.

Turning to `CCC(C)Oc1cc(/C=N/NC(=O)c2cnn3c2NC(c2ccccc2)C3)ccc1OC` (stereo not given), the growth was 25.8%.

As for `Cc1nn(CC(=O)O)c2c1C(=O)CC(C)(C)C2`, the growth was 89.1%.

Regarding `CN([N-]C(=O)CC(=O)[N-]N(C)C(=S)c1ccccc1)C(=S)c1ccccc1.[Cu+2]`, the growth was -17.7% (active).

For `C=CC(=O)N1CC2(CC(n3nc(-c4ccc(Oc5ccccc5)cc4)c4c(N)ncnc43)C2)C1`, the growth was 31.5%.

As to `Fc1ccccc1Nc1ccc2nnc(-c3ccncc3)n2n1`, the growth is 89.4%.

As for `CC(=O)OC[C@]1(C)C=C2C(=O)[C@](C)(O)C3(CC3)C(C)=C2[C@H]1OC(C)=O`, the growth is 62.8%.

As for `CC1SC(c2cccc(Oc3ccccc3)c2)N(CCc2cccs2)C1=O` (stereo not given), the growth is -2.19% (active).

Consider `O=C1Nc2ccc(Cl)cc2/C1=N/N=C(c1ccccc1)c1ccccc1`, for which the growth was 101%.

`COc1cc(/C=N/NC(=O)c2cnn3c2NC(c2ccccc2)C3)cc(OC)c1OC` (stereo not given): the growth is 47.6%.

Turning to `Cc1nc2cc(Nc3nc(NCCO)nc(Nc4ccc(F)cc4)n3)ccc2n1Cc1ccccc1`, the growth was 14.9%.

Take `CCOC(=O)c1cn2c3c(cc(F)cc3c1=O)C(CC)c1ccccc1C2` (stereo not given): the growth was 66.2%.

For the compound `CN1CCc2c(Sc3ccc(C(=O)NO)cc3)c3ccccc3n2C1`, the growth was 12.6%.

Turning to `Cn1c2c(cc(S(=O)(=O)c3ccccc3)c1=O)CCc1c-2cnn1-c1ccccc1Cl`, the growth is 80.2%.

On to `COc1ccc(-c2c3c(N)c4c(nc3nc3c2c(C)nn3-c2ccccc2)CCCCC4)cc1`, for which the growth is 54.1%.

Take `CN1CCC(OC2c3ccccc3CCc3ccccc32)CC1`: the growth is 96.5%.

Turning to `CCCCCCCCCCCCCCNc1nc(CO)ncc1-c1ccc(C(F)(F)F)cc1`, the growth is 102%.

As to `O=[N+]([O-])c1ccc2nc(N/N=C/c3ccc(O)cc3)sc2c1`, the growth was 18.2%.

As to `COc1c(O)c2c3c(c1OC)-c1ccccc1CC3N(S(=O)(=O)c1ccc(C)cc1)CC2` (stereo not given), the growth is 9.8% (active).

On to `CCCCCCCCCCCCCCn1c2ccccc2c2c3c(c4c5cc(OC)ccc5oc4c21)C(=O)NC3=O`, for which the growth is 114%.

On to `CN(C)c1ccc(/C=C(\C#N)c2cc3ccccc3n2C)cc1`, for which the growth is 22%.

Regarding `Cc1ccc(S(=O)(=O)c2ccc3[nH]c(=O)[nH]c(=O)c3c2)cc1`, the growth is 82.3%.

On to `COc1ccc(OC)c2ncccc12`, for which the growth was 99%.

Consider `COc1cc(/C=C2\C(=O)N(c3c(Cl)cccc3Cl)c3ccccc32)cc(OC)c1O`, for which the growth is 3.84% (active).

In the case of `O=C(c1cnn2c1NC(c1ccc(F)cc1)C2)N1CCCCC1` (stereo not given), the growth is 107%.

With `Oc1ccc2ccccc2c1C1NN=C(c2ccccc2)S1` (stereo not given), the growth is 2.39% (active).

Regarding `O=c1nc(NO)[nH]c(=O)n1Cc1ccc(F)cc1`, the growth was 103%.

Turning to `Cc1cc(=O)[nH]n1-c1cc(Cl)ccc1N`, the growth is 96.6%.

As for `CC(C)NCC(O)COc1ccc(CCOCC2CC2)cc1` (stereo not given), the growth was 78.3%.

In the case of `CCSc1nnc2c3cc(Br)ccc3n(C)c2n1`, the growth is 92.7%.

With `O=C1c2[nH]cc(CN[C@@H]3CCCN3)c2C(=O)c2c1c(O)c1ccccc1c2O`, the growth was -69.6% (active).

`C(=C\c1ccccc1)/CN1CCN(C(c2ccccc2)c2ccccc2)CC1`: the growth is 76.4%.

As for `COc1cc(/C=C/C(=O)C(=Cc2ccc(F)c(F)c2)C(=O)/C=C/c2ccc(O)c(OC)c2)ccc1O`, the growth is 18.2%.

Consider `O=c1[nH]c(=O)n(Cc2ccc(F)cc2)cc1F`, for which the growth is 93.5% [50 µM].

Consider `O=c1[nH]c(-c2ccncc2)nc2sc3c(c12)CCCCCC3`, for which the growth is 40%.

As to `Cc1cc(O)cc2c1[C@H]1CC[C@]3(C)[C@@H](O)CC[C@H]3[C@@H]1C=C2`, the growth is 40.3%.

With `Cc1cc(Cl)c2c(Cl)ccc(Cl)c2n1`, the growth is 91.9%.

Take `Cn1c2c(cc(S(=O)(=O)c3ccccc3)c1=O)CCc1c-2cnn1-c1cccc(Cl)c1`: the growth is 77.6%.
